Source: PubChem
The list is not random: actives were taken first. Their share in the collection is about 7.1%.
ELG1 genotoxic: inducers of genotoxicity in HEK293T ELG1-luciferase cells | HEK293T ELG1-luciferase reporter, luminescence, 16 h | Potency, µM (titrated, usually from 46 µM), hits mostly activators | hit rate 1.3% among 330,000 | AID 504466; note: nearly all actives have a fitted effect of over 60% in size
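Reporter readout depends on ELG1 protein level, which increases with genetic stress. After 16 hr compound exposure at 37 °C, luciferase activity was quantified using ONE-Glo.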
p53 reactivation: mutant p53 re-activation in reporter cells; H1299 p53-A138V BP100-luciferase reporter, luminescence, 24 h; Potency, µM (top dose mostly 92.2 µM), most hits filed as activators; hit rate 0.063% among 320,000; AID 504706; note: nearly all actives have a fitted effect of over 45% in size
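H1299 (p53-null), stable ts p53-A138V + BP100-Luc; 1000 cells/well, Opti-MEM/10% FBS; cpd 4 pt, 1:5; 24 h, 37 deg C, 5% CO2; detection reagent 10 min RT; luminescence.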
SW480 rerep: induces DNA re-replication in SW480 colon adenocarcinoma cells | SW480 DNA re-replication, Hoechst DNA content imaging, 48 h | Potency, µM (doses to about 46.1 µM), usual class: activators | hit rate 1.8% among 340,000 | AID 624297; note: nearly all actives have a fitted effect of over 55% in size
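Treated cells incubate 48 hr (37 C, 5% CO2), are stained 40 min with Hoechst, and nuclear fluorescence is enumerated; a rise in nuclei with high DNA signal marks re-replication.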
AT treatment: potential ataxia-telangiectasia treatment. F2112 A-T fibroblasts, KAP-1 phosphorylation AlphaLISA; neocarzinostatin DNA damage 30 min before lysis. Potency, µM (doses to about 57.5 µM), actives largely listed as activators. hit rate 0.19% among 320,000. AID 485349; note: nearly all actives have a fitted effect of over 45% in size
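hTERT-immortalized A-T patient fibroblasts (F2112), 500 cells/well in OPTI-MEM, 1% FBS, got compounds for 60 min, then NCS for 30 min at 37C. Lysates were then assayed for phospho-KAP-1 by AlphaLISA (anti-pKAP1 donor, anti-KAP1 acceptor beads), 6 hr at 25C.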
MCF10A rereplic: inducers of DNA re-replication in MCF 10A breast cells; MCF 10A DNA re-replication, Hoechst nuclear intensity, 48 h; Potency, µM (top dose mostly 46.1 µM), actives largely listed as activators; hit rate 2.9% among 350,000; AID 624296; note: nearly all actives have a fitted effect of over 50% in size
ELG1 DNA repair: ELG1-dependent DNA repair inhibition; AID 504467; HEK293T ELG1-luciferase reporter, luminescence, 16 h; DNA damage induced by 5-fluorouridine; Potency, µM (top dose mostly 46.1 µM), actives largely listed as inhibitors; hit rate 2.3% among 330,000; note: nearly all actives have a fitted effect of over 55% in size
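DMSO vehicle served as the neutral condition. Each well held 2,000 cells given 5-fluorouridine plus compound; after 16 hr at 37 °C/5% CO2, ONE-Glo was added and luciferase measured 30 min later.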
Hits are given with their value; . = inactive; ? = inconclusive; / = no result shown; [ ] = remark or other dose. Calls come from the whole dose curve; as a rule, active = well fitted curve in the direction sought with a large enough effect; inconclusive = small, poorly fitted or top-dose-only effect, or another doubt; inactive = no such curve, though single readings can be large; an effect the other way counts as inactive or inconclusive.

SMILES	ELG1 genotoxic	p53 reactivation	SW480 rerep	AT treatment	MCF10A rereplic	ELG1 DNA repair
CC(O)CN(CC(C)O)c1ccc2c(c1)Cc1cc([N+](=O)[O-])ccc1-2 (configuration not stated)	/	/	8.2µM	/	12µM	/
CCN(CC)C(=O)C1CCN(S(=O)(=O)c2ccc3c(c2)CCCN3C(=O)C2CCC2)CC1	.	.	.	.	.	23µM
CCOC(=O)c1c(N2C(=O)C=CC2=O)sc(C)c1C	.	.	9.2µM	.	2.9µM	?
CC(Oc1ccc(C(=O)c2ccc(F)cc2)cc1)C(=O)N1CCOCC1 (configuration not stated)	.	.	.	.	.	.
CCn1cc(Cl)c(C(=O)N2N=C3/C(=C/c4cccs4)CCCC3C2c2cccs2)n1 (configuration not stated)	.	.	18µM	.	.	?
Fc1ccc(Nc2nc(N3CCOCC3)c3ccccc3n2)cc1	.	.	.	.	?	?
COc1ccc(-n2c(CN3CCN(c4ccccc4OC)CC3)nc3ccc([N+](=O)[O-])cc3c2=O)c(OC)c1	.	.	.	.	.	.
Nc1nc2ccccc2n1C(=O)c1ccc(F)cc1	1.16µM	.	.	.[11.5 µM]	.	?
COc1ccccc1CN(Cc1cc2c(C)ccc(C)c2[nH]c1=O)Cc1nnnn1Cc1ccco1	.	.	.	.	?	18µM
CC(C)c1ccc(OCc2ccc(C(=O)N3CCN(c4ccccn4)CC3)cc2)cc1	.	.	.	.	23µM	.
Cn1cc([N+](=O)[O-])c(C(=O)Nc2nccs2)n1	.	.	?	.	4.6µM	?
CCCCn1c(=NC(=O)c2cccnc2)c(C#N)cc2c(=O)n3cccc(C)c3nc21	.	.	.	.	.	.
C=C1CCC(O)C2(C)CCC3C(C)C(=O)OC3C12O (configuration not stated)	.	.	.	?	.	.
C=C(C)COc1ccc(-c2nc(N)ncc2-c2ccc(Br)cc2)c(O)c1	.	.	?	.	23µM	.
COc1ccc(CNc2ncnc(N)n2)cc1	.	.	.	.	?	.
OC(c1ccccc1)C(Nc1ccccn1)c1ccccc1 (configuration not stated)	/	/	.	/	.	/
O=C(NC1CCCCCCC1)c1ccccc1O	.	?	.	.	.	?
Cc1cc(C(=O)Nc2sc3c(c2C#N)CCCCC3)cs1	0.82µM	/	.	.	.	?
COc1cc([N+](=O)[O-])cc(/C=N/N(CCC#N)C(C)=O)c1O	.	.	5.8µM	.	?	.
CC(C)n1c(-c2cccnc2)nc2cnccc21	.	.	.	.	.	13µM
CCOC(=O)c1c(C)[nH]c(C(=O)NCC(c2ccco2)N2CCCCC2)c1C (configuration not stated)	.	.	.	.	.	.
CCOc1ccccc1N1CCN(c2ncnc3scc(-c4ccc(OC)cc4)c23)CC1	.	.	?	.	?	14.6µM
CCN1CCN(C(=S)Nc2sc(C)c(-c3ccccc3)c2C(=O)OC)CC1	.	.	?	.	?	16µM
OC(COc1ccccc1)CN1CCN(C(c2ccccc2)c2ccccc2)CC1 (configuration not stated)	.	.	.	.	.[9.22 µM]	?
CC(C#N)(CCc1ccccn1)CCc1ccccn1	/	/	.	/	.	/
SMILES	ELG1 genotoxic	p53 reactivation	SW480 rerep	AT treatment	MCF10A rereplic	ELG1 DNA repair
COc1ccc(C(=O)Nn2c(CC(C)C)nc3cc(Cl)ccc3c2=O)c(OC)c1	.	/	.	.	.	.
COc1cccc(/C=N/Nc2c(Cl)cncc2Cl)c1O	.	.	.	.	?	?
COc1ccc(C(=O)Nc2nccs2)cc1[N+](=O)[O-]	.	.	.	.	.	?
COc1cc(CNc2ccc(N3CCCC3)cc2)cc(Cl)c1OC	.	.	?	.	23.1µM	.
CC1CC(O)C(C)CN1 (configuration not stated)	.	.	.[9.22 µM]	.	.	.
CCc1ccc(N(CC(=O)NCCc2ccccc2)C(=O)CCC(=O)Nc2ccccn2)cc1	.	.	.	.	.	.
Nc1nc2ncc(-c3ccsc3)c(N)n2n1	.	.	3.7µM	.	.	.
CCCC(=O)Nc1ccc(S(=O)(=O)Nc2cc(OC)ncn2)cc1	.	/	.	.	.	.
CCOC(=O)N/N=C\c1cccc(OC)c1	?	.	.	.[11.5 µM]	.	?
CC(C)c1ccc(/C=C2\CC/C(=C\C=N\N(C)C)C2=O)cc1	3.3µM	.	.	/	.	?
CC(=O)Nc1cccc(-c2csc(Nc3ccc(C)cn3)n2)c1	1.84µM	?	.	.	.	?
O=C(NCCCN1CCOCC1)C1CCN(S(=O)(=O)c2cccc(C(F)(F)F)c2)CC1	.	.	.	.	.	.
Cc1ccc(C2(c3ccccc3)NC(=O)N(CC(=O)NCc3ccco3)C2=O)cc1C (configuration not stated)	.	.	.	.	.	?
O=C(Nc1ccc(N2CCCC2)c(Cl)c1)c1cccs1	2.3µM	.	.	.	?	?
CCN(CC)c1ccc(/C=N/Nc2nc3ccccc3[nH]2)c(O)c1	?	18µM	2.1µM	.	18µM	?
CN(c1cccc(NC(=O)CN(c2cccc(Cl)c2)S(=O)(=O)c2ccccc2)c1)S(C)(=O)=O	.	.	.	.	.	25.9µM
Cc1ccc(N(CCC#N)C(=O)CCl)cc1C	.	.	7.31µM	.	23.1µM	18.4µM
Cc1cc(/C=N/NC(=O)c2ccc(O)cc2)c(C)n1CC(C)C	?	.	.	.	.	?
S=c1sc2c(Cl)ncnc2n1-c1ccccc1	.	.	?	.	2.06µM	?
CCCCNc1ncnc2c1cnn2Cc1ccc(Cl)cc1	.	.	?	.	?	?
Cc1sc2nc(CSC(C)C(=O)Nc3cc(S(C)(=O)=O)ccc3Cl)[nH]c(=O)c2c1C (configuration not stated)	.	.	.	.	?	.
N#Cc1c(N2CCSCC2)nsc1-c1ccccc1Cl	.	?	?	.	?	.
COc1cc(CC(=O)N(CC(C)C)C2CCS(=O)(=O)C2)cc(OC)c1OC (configuration not stated)	.	.	.	.	.	.
CCOC(=O)/C=c1\s/c(=C\c2ccc(C(=O)OC)cc2)c(=O)n1CC(=O)Nc1ccccc1	?	.	.	.	?	?
CCCC(=O)Nc1ccc2c(c1)nc(CN1CCN(C(=O)OCC)CC1)n2C	.	.	.	.	.	.
Oc1ccccc1N1CCN(c2ncnc3scc(-c4ccc(F)cc4)c23)CC1	.	.	?	.	?	9.2µM
CC1CCCCN1CCCOC(=O)c1ccccc1 (configuration not stated)	/	/	.	/	?	/
